Experimental findings from PubChem BioAssay (NCATS) are described below.

Results filed as inconclusive are left out. Where a call stands in place of a potency, no number is given. Unmarked numbers belong to inactive results. Active and inactive are the calls of the source. Calls come from the whole dose curve; as a rule, active = well fitted cell-killing curve with a large enough effect; inconclusive = small, poorly fitted or top-dose-only effect, or effect the other way; inactive = flat fitted curve, though single readings scatter.
Potency is the fitted concentration of half-maximal effect.

The subject of the first test is Hek293T. As to the kind of experiment: Primary qHTS to identify gynecologic anti-cancer compounds using libraries of approved drugs and bioactive compounds (AID 1345084). Note: nearly all actives have a fitted effect of over 55% in size. The conditions noted are these: Gynecologic cancer cell panel viability, ATPlite luminescence, 48 h, control line for the selectivity index; series mostly up to 57.5 µM. An outline of the steps:
(§1)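 Cytotoxicity screen measuring ATP content by luciferase luminescence. Each compound is applied at five concentrations for 48 h at 37 C with 5% CO2.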
(qHTS replaces the single test concentration by a dilution series.)
For `COc1ccc(Cn2ccc3ccc(C(=O)NO)cc32)cc1`, the Potency entry was “inactive”.
For `CC[C@H](CC#N)OC(=O)N[C@@H](C)c1cccc(NC(=O)Nc2ccc(-c3cnco3)c(OC)c2)c1`, the Potency is 1.78 µM (active).
In the case of `O=C(CCCN1CCN(c2ccc(F)cc2)CC1)NC1c2ccccc2CSc2ccccc21` (stereo unspecified), the Potency result was “inactive”.
For the compound `CNc1nc(Nc2ccc(C(=O)N3CCOCC3)cc2OC)ncc1Cl`, the Potency entry was “inactive”.
In the case of `O=C(Nc1cccc2c(=O)cc(-c3nn[nH]n3)oc12)c1ccc(OCCCCc2ccccc2)cc1`, the Potency entry was “inactive”.
Consider `O=C(Nc1ccc(OC(F)(F)F)cc1)c1sccc1NCc1ccnc2ccccc12`, for which the Potency entry is “inactive”.
On to `COc1nccc(-c2c(-c3ccc(F)cc3)ncn2C2CCNCC2)n1`, for which the Potency result is “inactive”.
As to `Nc1[nH]nc2nnc(-c3c(-c4ccccc4)nn4ccccc34)cc12`, the Potency entry is “inactive”.
On to `Nc1ncnc2c1c(-c1cccc(OCc3ccccc3)c1)cn2C1CC(CN2CCC2)C1` (stereo unspecified), for which the Potency was 14.1 µM (active).
On to `CN(C)CCCNC(=O)c1ccc(-c2cc(O)c3ncccc3c2)cc1`, for which the Potency entry was “inactive”.
For `CCN(CCO)CCCOc1ccc2c(Nc3cc(CC(=O)Nc4cccc(F)c4)[nH]n3)ncnc2c1`, the Potency result is “inactive”.
For the compound `CC1(COc2ccc3c(c2)ncn3-c2ccc3cccc(N4CCC(N)CC4)c3n2)COC1`, the Potency is 20 µM (active).
Take `CN1CCC(COc2cnc(-c3cccc(Cn4nc(-c5cccc(C#N)c5)ccc4=O)c3)nc2)CC1`: the Potency entry was “inactive”.
Regarding `Nc1ccc(-c2ccc3ncc4ccc(=O)n(-c5cccc(C(F)(F)F)c5)c4c3c2)cn1`, the Potency was 0.316 µM (active).
Take `COc1ccnc(CS(=O)c2nc3ccc(OC(F)F)cc3[nH]2)c1OC` (stereo unspecified): the Potency entry is “inactive”.
On the same count and under the same terms, in the case of `COc1ccc(-c2cc3nccn3c(Nc3ncccc3C(N)=O)n2)cc1OC` it was “inactive”; in that of `CNC(=O)c1cc(Oc2ccc(NC(=O)Nc3ccc(Cl)c(C(F)(F)F)c3)c(F)c2)ccn1`, “inactive”.
Regarding `CCC(=O)N1CCN(c2ccc(-n3c(=O)ccc4cnc5ccc(-c6cnc7ccccc7c6)cc5c43)cc2C(F)(F)F)CC1`, the Potency is 0.1 µM (active).
Consider `O=C1NC(=O)C(c2cnc3ccccn23)=C1c1cn2c3c(cccc13)CN(C(=O)N1CCOCC1)CC2`, for which the Potency result was “inactive”.
Still for that read-out and setting: for `Cc1ccccc1C(=O)c1ccc(Nc2ccc(Br)cc2N)cc1Cl` the value was “inactive”.

The next test has as its system JEG-3. The test is described as above. As to conditions: Gynecologic cancer cell panel viability, ATPlite luminescence, 48 h; series mostly up to 57.5 µM. The procedure, abridged: as §1
In general terms: ATP-based viability assays read luminescence as a measure of living cells.
As for `CC[C@H](CC#N)OC(=O)N[C@@H](C)c1cccc(NC(=O)Nc2ccc(-c3cnco3)c(OC)c2)c1`, the Potency entry was “inactive”.
For the compound `O=C(CCCN1CCN(c2ccc(F)cc2)CC1)NC1c2ccccc2CSc2ccccc21` (stereo unspecified), the Potency entry is “inactive”.
On to `Cc1cc2c(cc1C1(c3ccc(C(=O)O)cn3)CC1)C(C)(C)CCC2(C)C`, for which the Potency entry is “inactive”.
Still for that read-out and setting: for `C[C@@H]1CCO[C@H]2Cn3cc(C(=O)NCc4ccc(F)cc4F)c(=O)c(O)c3C(=O)N12` the value was “inactive”; for `Cc1cc(-c2ncc(CC(=O)Nc3ccc(-c4cnccn4)cn3)cc2C)ccn1`, “inactive”; for `Clc1ccc(C2(c3ccc(-c4cn[nH]c4)cc3)CCNCC2)cc1`, “inactive”.
On the same count and under the same terms, in the case of `CN1c2ccccc2C(=O)N2CCc3c([nH]c4ccccc34)C21` (stereo unspecified) it was 3.98 µM (active); in that of `Cc1ccc2c(c1)c1c(n2CCc2ccc(C)nc2)CCN(C)C1`, “inactive”; in that of `CCn1c(-c2nonc2N)nc2cncc(CNC3CCNCC3)c21`, “inactive”.
With `O=C(Nc1cccc2c(=O)cc(-c3nn[nH]n3)oc12)c1ccc(OCCCCc2ccccc2)cc1`, the Potency entry is “inactive”.
On to `O=C(Nc1ccc(OC(F)(F)F)cc1)c1sccc1NCc1ccnc2ccccc12`, for which the Potency entry is “inactive”.
Consider `CCNC(=O)c1noc(-c2cc(C(C)C)c(O)cc2O)c1-c1ccc(CN2CCOCC2)cc1`, for which the Potency result was “inactive”.
On to `C=CC(=O)Nc1cccc(Sc2nc(Nc3ccc(N4CCN(C)CC4)cc3)ncc2Cl)c1`, for which the Potency entry is “inactive”.
As for `COc1nccc(-c2c(-c3ccc(F)cc3)ncn2C2CCNCC2)n1`, the Potency entry was “inactive”.
The same measure, in the same setting: for `CN(C)CCCNC(=O)c1ccc(-c2cc(O)c3ncccc3c2)cc1` the value was “inactive”; for `C[C@@H](N)c1ccc(C(=O)Nc2ccnc3[nH]ccc23)cc1`, “inactive”.
Consider `CCN(CCO)CCCOc1ccc2c(Nc3cc(CC(=O)Nc4cccc(F)c4)[nH]n3)ncnc2c1`, for which the Potency result was “inactive”.
Take `C[C@@]1(C(=O)Nc2ccc(F)nc2)CCCN1c1nc(Nc2cc(C3CC3)[nH]n2)c2cccn2n1`: the Potency result was “inactive”.
Take `N#CC1(c2cccc(C(=O)Nc3cc(Oc4ccc5nc(NC(=O)C6CC6)sc5n4)ccc3F)c2Cl)CC1`: the Potency result was “inactive”.
In the case of `Nc1ccc(-c2ccc3ncc4ccc(=O)n(-c5cccc(C(F)(F)F)c5)c4c3c2)cn1`, the Potency is 8.91 µM (active).
For the compound `COc1ccnc(CS(=O)c2nc3ccc(OC(F)F)cc3[nH]2)c1OC` (stereo unspecified), the Potency entry was “inactive”.
On to `CC(C)CNc1ccnc(NCc2csc(-c3ccccc3)n2)n1`, for which the Potency entry is “inactive”.
Consider `CCC(=O)N1CCN(c2ccc(-n3c(=O)ccc4cnc5ccc(-c6cnc7ccccc7c6)cc5c43)cc2C(F)(F)F)CC1`, for which the activity change, negative = cytotoxicity was -16.3% [at 11.6 µM].
On to `O=C1NC(=O)C(c2cnc3ccccn23)=C1c1cn2c3c(cccc13)CN(C(=O)N1CCOCC1)CC2`, for which the Potency entry was “inactive”.

A further test deals with OV90. Described as above. The conditions noted are these: Gynecologic cancer cell panel viability, ATPlite luminescence, 48 h; series mostly up to 57.5 µM. An outline of the steps:
as §1
For `COc1ccc(Cn2ccc3ccc(C(=O)NO)cc32)cc1`, the Potency entry was “inactive”.
As to `Cc1cc2c(cc1C1(c3ccc(C(=O)O)cn3)CC1)C(C)(C)CCC2(C)C`, the Potency entry is “inactive”.
For `Cc1cc(-c2ncc(CC(=O)Nc3ccc(-c4cnccn4)cn3)cc2C)ccn1`, the Potency result was “inactive”.
On the same count and under the same terms, in the case of `Cc1ccc2c(c1)c1c(n2CCc2ccc(C)nc2)CCN(C)C1` it was “inactive”; in that of `CCNC(=O)c1noc(-c2cc(C(C)C)c(O)cc2O)c1-c1ccc(CN2CCOCC2)cc1`, 3.98 µM (active); in that of `C=CC(=O)Nc1cccc(Sc2nc(Nc3ccc(N4CCN(C)CC4)cc3)ncc2Cl)c1`, “inactive”.
Take `Nc1[nH]nc2nnc(-c3c(-c4ccccc4)nn4ccccc34)cc12`: the Potency result was “inactive”.
The same measure, in the same setting: for `Nc1ncnc2c1c(-c1cccc(OCc3ccccc3)c1)cn2C1CC(CN2CCC2)C1` (stereo unspecified) the value was 22.4 µM (active).
Turning to `C[C@@H](N)c1ccc(C(=O)Nc2ccnc3[nH]ccc23)cc1`, the Potency result is “inactive”.
On to `CN1CCC(COc2cnc(-c3cccc(Cn4nc(-c5cccc(C#N)c5)ccc4=O)c3)nc2)CC1`, for which the Potency result is “inactive”.
Turning to `COc1ccc(-c2cc3nccn3c(Nc3ncccc3C(N)=O)n2)cc1OC`, the Potency entry is “inactive”.
In the case of `Cc1ccccc1C(=O)c1ccc(Nc2ccc(Br)cc2N)cc1Cl`, the Potency entry is “inactive”.
